Measurements published in PubChem BioAssay (NCI).
The panel holds about 83,000 compounds, 20% with a hit somewhere; the sample as a whole holds those more often.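 Growth was measured after 48 h exposure to one concentration of compound in 96-well plates. Values under 10 count as active.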 Unmarked numbers belong to inactive results. Calls of active or inactive are those of the source.

system: MDA-MB-468 breast; experiment: NCI-60 one-dose screen, 48 h (100 = growth as untreated, 0 = no growth, -100 = all killed); details: 10 µM unless noted

SMILES	growth
CCOC(=O)c1n[nH]n2c1nc(=O)c1cnn(C)c12	113%
Cc1ccc(O)c(C(=O)O)c1	106%
CCN(CC)S(=O)(=O)c1cccc([N+](=O)[O-])c1	91.4%
N#Cc1ccc(NC(=O)Nc2cccc(C#N)c2)cc1	46.5%
CCCCN(CCCC)c1ccc(C(=NC(C)CCCN(CC)CC)c2ccc(N(C)C)cc2)cc1 (stereo not drawn)	-85.8% (active)
Cc1cc(C)c2c(N)c3cccc(C)c3nc2n1	-54.4% (active)
Brc1cccc(-c2cc(-c3ccc4c(c3)OC=CO4)[nH]n2)c1	33.4%
Cc1ccc(C(C)C)c(OCc2ccc(C(=O)N/N=C/c3cccc(O)c3O)cc2)c1	75.7%
Cc1ccc(Nc2ccc(Nc3ccc(C)cc3)c3c2C(=O)c2cccc(O)c2C3=O)cc1	83.3%
COc1ccc2nc3cc(Cl)ccc3c(N3CCN(c4ccnc(N5CCOCC5)n4)CC3)c2c1	-54.8% (active)
CCOC(=O)C1=C(C)NC(C)=C(C(=O)OCC)C1c1cc(Br)c(O)c(OC)c1	20.4%
CCCCCOc1ccc(/C=N/Nc2cc(C)nc3ccc(Cl)cc23)cc1	-29% (active)
CC(C)CSc1oc(-c2ccccc2)nc1S(=O)(=O)c1ccccc1	89.4%
O=Nc1ccc2ccccc2c1O	68.3%
CC1(C)CC(O)CCCCCCOc2c(CN)cccc2NC(=O)c2nc(cnc2N)-c2ccc(cc2)S1(=O)=O (stereo not drawn)	6.87% (active)
C=CCOc1cccc(/C=C/C(=O)c2sc(Nc3cccnc3)nc2C)c1	47.5%
COC(=O)c1nc(=S)[nH]c(C(=O)OC)c1C(=O)c1ccccc1	97.3%
O=C(NNc1nc2cc(F)c(F)cc2n2cccc12)c1cccnn1	-11.1% (active)
NC(=O)c1cc(I)ccc1NC(=O)/C=C/c1ccccc1	51.9%
COc1ccc([C@H]2C(=O)N(c3cc(OC)c(OC)c(OC)c3)[C@@H]2c2ccc(OC)c(O)c2)cc1	-2.22% (active)
[B-][N+](CC)(CC)c1ccccc1	104%
COC(CC(F)F)c1cn(S(=O)(=O)c2ccc(C)cc2)c2ccccc12 (stereo not drawn)	8.95% (active)
CCN(CCNc1cc(OC)cc2cccnc12)CCc1ccccc1	-25.4% (active)
O=C(CCCCNC(=O)c1cc(=O)c(O)co1)Nc1ccccc1	35%
c1ccc(C2=NN[C@H](c3cn(-c4ccccc4)nc3-c3ccccc3)C2)cc1	28.2%
CCOC(=O)C1=C(c2ccccc2)N=C2SC=C(c3ccc(Cl)cc3)N2C1c1ccc(Br)cc1 (stereo not drawn)	54.3%
COc1ccc2c(c1)O/C(=C\c1ccc([N+](=O)[O-])s1)C2=O	-1.9% (active)
COc1ccc2c(c1)cn1c3ccc(O)cc3[nH]c(=O)c21	-6.77% (active)
